The whole screen tested about 16,000 compounds, of which about 4,000 (25%) were called active. Another 26% or so got no clear call; they are omitted. A selection follows. Unmarked numbers belong to inactive results. Calls come from the whole dose curve; as a rule, active = well fitted curve in the direction sought with a large enough effect; inconclusive = small, poorly fitted or top-dose-only effect, or effect the other way; inactive = no such curve, though single readings can be large or run the other way.
Molecular target: Cytochrome P450 2C9 (Homo sapiens) (UniProt P11712)
Experiment: Cytochrome panel assay with activity outcomes
Settings: recombinant CYP, pro-luciferin dealkylation, luminescence, p450-cyp2c9; series mostly up to 57.1 µM
% is set by controls: 0 for no effect and ±100 for the full control effect.

Chain of Cytochrome P450 2C9 (Homo sapiens) (P11712 whole entry, looked up): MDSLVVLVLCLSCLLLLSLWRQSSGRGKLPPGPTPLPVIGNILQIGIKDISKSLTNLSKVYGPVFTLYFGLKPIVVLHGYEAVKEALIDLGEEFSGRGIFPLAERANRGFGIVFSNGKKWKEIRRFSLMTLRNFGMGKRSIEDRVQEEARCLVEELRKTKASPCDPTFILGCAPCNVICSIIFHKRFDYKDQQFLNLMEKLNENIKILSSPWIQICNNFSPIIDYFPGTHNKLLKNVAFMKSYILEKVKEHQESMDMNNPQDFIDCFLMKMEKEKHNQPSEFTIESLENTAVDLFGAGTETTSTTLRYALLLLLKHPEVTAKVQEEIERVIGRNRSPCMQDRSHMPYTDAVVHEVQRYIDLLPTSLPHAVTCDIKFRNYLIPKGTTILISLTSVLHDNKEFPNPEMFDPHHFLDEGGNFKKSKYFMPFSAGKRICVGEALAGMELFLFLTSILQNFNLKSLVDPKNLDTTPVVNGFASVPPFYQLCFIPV

| Compound | AC50 | activity, negative = inhibition |
| --- | --- | --- |
| CC(=O)[C@H]1CC[C@@H]2[C@H]3CC=C4C[C@@H](O)CC[C@]4(C)[C@H]3CC[C@]12C | inactive |  |
| CC(=O)N1CC2(CC2)CC1c1ccccc1 (stereo not drawn) | inactive |  |
| CN(C)CCN(c1ccccn1)c1ccccn1 |  | 0.501% [at 11.4 µM] |
| CCc1nc2cc(CC(=O)O)ccc2o1 | inactive |  |
| O=C(c1[nH]o[n+](=O)c1C(=O)c1csc2ccccc12)c1csc2ccccc12 | 1.58 µM (active) |  |
| CN1CCN(NC(=O)c2ccccc2F)CC1 | inactive |  |
| COc1ccc(/C=N/NC(=O)c2ccn[nH]2)cc1COc1ccc(Cl)cc1 | 12.6 µM (active) |  |
| CCc1nnc(NC(=O)CSc2ncnc3c2cnn3-c2ccc(OC)cc2)s1 | inactive |  |
| CC(C)Nc1nc(Oc2ccc(Cl)cc2)cc(C(F)(F)F)n1 | 15.8 µM (active) |  |
| Cc1ccnc2nc(C(=O)OCC(=O)Nc3ccc4c(c3)OC(F)(F)O4)nn12 | inactive |  |
| NCCC(=O)NCCc1cnc[nH]1 | inactive |  |
| CC(C)Oc1ccc(CNC(=O)CC(c2ccccc2)c2cc(Cl)ccc2O)cc1 (stereo not drawn) | 2.24 µM (active) |  |
| Cc1ccc(Oc2nc(-c3ccccc3)ncc2S(C)(=O)=O)cc1 | 2.51 µM (active) |  |
| CN(C)CC[C@H](c1ccc(Br)cc1)c1ccccn1 | inactive |  |
| C/C(CCC(=O)OC[C@@H]1O[C@H](C#Cc2ccccc2)C=C[C@@H]1Oc1ccc(C)cc1)=N/O[C@@H](C)c1cn([C@H](CO)Cc2ccccc2)nn1 | 3.16 µM (active) |  |
| COc1ccc(CCn2c(C)cc(C(=O)CSc3nc(N)cc(=O)[nH]3)c2C)cc1 | 8.91 µM (active) |  |
| O=C(C1CCN(S(=O)(=O)c2cccc3nsnc23)CC1)N1CCc2ccccc21 | 10 µM (active) |  |
| CC(=O)N(CC(O)CN(C(C)=O)c1c(I)c(C(=O)NC[C@@H](O)CO)c(I)c(C(=O)NC[C@@H](O)CO)c1I)c1c(I)c(C(=O)NC[C@@H](O)CO)c(I)c(C(=O)NC[C@@H](O)CO)c1I | inactive |  |
| Cc1ccc(S(=O)(=O)N[C@H](CN)C(=O)O)cc1 |  | -0.685% [at 11.4 µM] |
| Nc1nc(Nc2ccccc2)nc2c1ncn2[C@@H]1O[C@@H](CO)[C@H](O)[C@@H]1O | inactive |  |
| O=C(CSc1nnnn1-c1ccccc1)NCc1cccs1 | inactive |  |

| Compound | AC50 | activity, negative = inhibition |
| --- | --- | --- |
| COc1ccccc1N1CCN(CCN2C(=O)c3ccccc3C(C)(C)C2=O)CC1 | inactive |  |
| CCOc1ccc(C(=O)Nc2cnn(Cc3ccc(Cl)c(Cl)c3)c2)cc1 | 17.8 µM (active) |  |
| Cn1c(=O)c2[nH]c(CCS)nc2n(C)c1=O |  | 10.4% [at 11.4 µM] |
| COc1cc(/C=C(/C#N)c2nc3ccccc3[nH]2)ccc1Oc1ncccc1[N+](=O)[O-] | 2 µM (active) |  |
| O=C(OCc1nnc(-c2ccccc2)o1)c1ccc2c(c1)OCCO2 | 7.94 µM (active) |  |
| O=C(Nc1cccc(Cl)c1)N1CCN2C(=O)c3ccccc3C12c1ccccc1 (stereo not drawn) | 2.51 µM (active) |  |
| CN(Cc1ccco1)c1cc(-c2cccc(NS(C)(=O)=O)c2)ncn1 |  | -0.0487% [at 2.29 µM] |
| NC(N)=N/N=C\c1ccc(C2CCNCC2)cc1 |  | 2.7% [at 11.4 µM] |
| CSc1ccc(CNc2ccccc2)cc1 | 12.6 µM (active) |  |
| COc1ncc2nc(-c3cc(F)cc(F)c3)c(=O)n(-c3ccccc3)c2n1 | inactive |  |
| Oc1cc(O)c2c(c1)O[C@H](c1ccc(O)c(O)c1)[C@H](O)C2 | inactive |  |
| COc1ccc(N(CC(=O)O)N=O)cc1 |  | -1.12% [at 11.4 µM] |
| COc1ccc(C[C@H](N)C(=O)N[C@@H]2[C@H](O)[C@H](n3cnc4c(N(C)C)ncnc43)O[C@@H]2CO)cc1 | inactive |  |
| CCC(C)N1C(=O)S/C(=C/c2ccc(Sc3nc4ccccc4[nH]3)o2)C1=O (stereo not drawn) | 1.26 µM (active) |  |
| CC(C)CN(CC(C)C)C1=N/C(=C\c2ccco2)C(=O)N1c1ccccc1 | 3.98 µM (active) |  |
| O=C(c1cccc(F)c1)N1CCC2(CC1)CN(c1ccc(-c3ccccc3)cc1)C2 | inactive |  |
| Cc1ccc(C(=O)N/N=C/c2ccc(S(=O)(=O)O)o2)c(Cl)c1 | inactive |  |
| Cc1cc(C)n(-c2nc3ccccc3c(=O)n2OCc2ccc(Cl)cc2)n1 | 5.62 µM (active) |  |
| CCOC(=O)Nc1ccc(C(=O)NCC2CCCO2)cc1 (stereo not drawn) | inactive |  |
| CCOC(=O)C1C(=O)C=C(c2ccc(NS(C)(=O)=O)cc2)CC1c1ccco1 (stereo not drawn) | 4.47 µM (active) |  |
| CCOCCn1c(CN(Cc2ccccc2)Cc2ccccc2)nc2c1c(=O)[nH]c(=O)n2C | 7.94 µM (active) |  |

| Compound | AC50 | activity, negative = inhibition |
| --- | --- | --- |
| COc1ccccc1CN1CCC2(CC1)CCN(C(=O)c1cccn1C)CC2 | inactive |  |
| Cc1cccc(OCC(=O)N2CCC(N3CCCCCC3)CC2)c1 | inactive |  |
| Cc1cccc(CNc2nc(-c3cccnc3)nc3ccccc23)c1 |  | -13% [at 2.29 µM] |
| CCn1c(CCNC(=O)c2ccc(Cl)cc2Cl)n[nH]c1=S | inactive |  |
| NS(=O)(=O)c1nc(S(=O)(=O)O)c2[nH]cnc2n1 |  | -8.54% [at 11.4 µM] |
| Cc1noc(C)c1-c1ccc2ncnc(NCc3ccccc3)c2c1 |  | -8.92% [at 2.29 µM] |
| CCOc1ccc(NCc2nnc(SCc3ccccc3Cl)n2-c2ccccc2)cc1 | 7.94 µM (active) |  |
| Cn1cccc1C(=O)N1CCC2(CC1)CN(Cc1cc(C(F)(F)F)cc(C(F)(F)F)c1)C2 | 15.8 µM (active) |  |
| CC(=O)OCCCN1c2ccccc2Nc2nnc(-c3ccccc3)cc21 | 1.78 µM (active) |  |
| C[C@H]1NC(=O)NC1=O | inactive |  |
| O=C(O)[C@@H]1[C@@H](C(=O)NCc2ccccn2)[C@@H]2C=C[C@@H]1O2 |  | 1.33% [at 11.4 µM] |
| CCN(CC)S(=O)(=O)c1ccc(C(=O)NC2=C(C(=O)OC)SCC2)cc1 | 2 µM (active) |  |
| CCOC(=O)Cc1csc(NC(=O)c2ccc(Cl)nc2)n1 | 11.2 µM (active) |  |
| O=C(O)CC1(C(=O)O)CCCCC1 |  | -2.68% [at 11.4 µM] |
| CCCCn1cnc2c(cnn2-c2ccc(F)cc2)c1=O | 11.2 µM (active) |  |
| CN1CCC2(CC1)CCN(C(=O)c1ccncc1)CC2 | inactive |  |
| CCC1(C)CC(CCNS(=O)(=O)c2ccc(C)cc2)(c2ccc(C)cc2)CCO1 (stereo not drawn) | 5.62 µM (active) |  |
| CC1=N/C(=C\c2ccc([N+](=O)[O-])cc2)C(=O)N1c1ccc(Cl)cc1 | inactive |  |
| CCCN1CCN(C(=O)CN2C(=O)CC(C)(C)S(=O)(=O)c3ccccc32)CC1 | inactive |  |
| NC(=O)c1cc[n+](CC2=C(C(=O)[O-])N3C(=O)[C@@H](NC(=O)Cc4cccs4)[C@@H]3SC2)cc1 | inactive |  |
| CC(C)NC(=O)N1CCCC2(CCN(C(=O)c3cccc(F)c3)CC2)C1 | inactive |  |

Source: PubChem BioAssay AID1851 (National Center for Advancing Translational Sciences (NCATS), 2009)
